Assay outcomes from PubChem BioAssay.
GIRK2 activator: GIRK2 channel activators by thallium flux. HEK293 GIRK2/NPY4 cells, thallium flux fluorescence. 34,000 tested, under 10 active. P48051. activation (% efficacy), % for hits at 37.5 µM. AID 1259324;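 active means primary screen hit, no activity in plain HEK293 cells, and in GIRK2-only cells above 5% efficacy rising with concentration; inactive means the rest, including fluorescent compounds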;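 further: efficacy is normalized control-subtracted fluorescence 15 s after thallium addition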
Target sequence (P48051 whole entry, looked up): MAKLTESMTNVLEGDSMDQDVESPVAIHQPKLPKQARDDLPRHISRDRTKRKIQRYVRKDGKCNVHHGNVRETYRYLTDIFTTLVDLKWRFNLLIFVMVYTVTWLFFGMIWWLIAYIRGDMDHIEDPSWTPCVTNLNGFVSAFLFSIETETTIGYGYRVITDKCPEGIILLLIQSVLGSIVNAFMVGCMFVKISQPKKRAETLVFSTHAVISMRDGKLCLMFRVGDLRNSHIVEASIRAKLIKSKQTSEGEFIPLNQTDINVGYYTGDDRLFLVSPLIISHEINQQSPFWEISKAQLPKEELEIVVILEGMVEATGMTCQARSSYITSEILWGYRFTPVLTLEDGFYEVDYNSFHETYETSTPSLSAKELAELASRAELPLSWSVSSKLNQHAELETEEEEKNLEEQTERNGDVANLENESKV
AMPAR-TARP mod: modulators of AMPA receptor GluA2-stargazin complexes; AID 1259245; O88602+P19491; 40,000 compounds, 3.5% hits; HEK293 GluA2+stargazin, membrane potential dye (FDSS), glutamate EC50; hits were called plate by plate, in both directions; calls only at 30 µM;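 active means any of four per-well response measures lying three or more SD from its plate-wide compound average, in either direction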
* hit, by the source's call; i = inactive; / = no result given; + = active, no number. The sample as a whole holds a higher share of hits than the screen did.

SMILES	GIRK2 activator	AMPAR-TARP mod
CC1Cc2cc(-c3cc(CC(=O)NCC4CCCO4)no3)ccc2O1 (stereo not drawn)	i	i
CSc1ccccc1C(=O)NCCC(O)c1ccccc1 (stereo not drawn)	i	i
CC(C)S(=O)(=O)NCC1CCN(Cc2ccccc2)CC1	i	i
COc1ccc(CNC(=O)c2sccc2S(=O)(=O)N2CCN(c3ccccc3F)CC2)cc1	i	/
O=C(c1nc2ccccc2s1)N(CCc1ccccc1)Cc1ccccn1	i	+
O=C(Nc1ccc2c(c1)N(C(=O)C1CCCC1)CC2)c1ccc(C(F)(F)F)cc1	/	i
Cc1ccc(S(=O)(=O)CCCC(=O)N(CCN(C)C)c2nc3ccc([N+](=O)[O-])cc3s2)cc1	i	+
COc1ccc(NC(=O)CSc2cc(N3CCN(c4ccccc4F)CC3)ncn2)cc1	i	i
COc1ccc(-c2nnc(NC(=O)CCc3ccccc3)o2)cc1OC	i	i
O=C(CCn1nc(-c2ccc(Cl)cc2)c2ccccc2c1=O)NC1CCCCC1	/	+
COc1cccc(C(=O)NCCS(=O)(=O)N2CCC3(CC2)OCCO3)c1	/	+
CCC(=O)NCCn1nc(-c2ccccn2)n(C)c1=O	i	i
CCOC(=O)C1C(=O)CC(C)(O)C(C(=O)OCC)C1c1ccc(C)cc1 (stereo not drawn)	i	+
CC(C)OC(=O)C1(C(=O)OC(C)C)CC2(COC(c3ccccc3)OC2)C1	i	+
COc1ccccc1NC(=O)CN1CCC(c2nnc(-c3ccco3)o2)CC1	i	i
COc1ccc(-c2ccc(=O)n(CCNS(=O)(=O)c3ccccc3)n2)cc1	/	i
Cc1ccc(C)c(S(=O)(=O)N2CCN(c3ccc4nnc(-c5ccco5)n4n3)CC2)c1	i	i
COc1cc(S(=O)(=O)Nc2cc(Cl)ccc2O)ccc1Cl	i	+
C/C(Cl)=C\Cn1c(NCc2ccco2)nc2c1c(=O)n(C)c(=O)n2C	/	i
CN(C)C(CNC(=O)C(=O)NC1CC1)c1ccc(F)cc1 (stereo not drawn)	i	i
N#CCOc1ccc2c(c1)O/C(=C\c1ccc(Cl)cc1Cl)C2=O	/	i
CS(=O)(=O)N1CCCC1C(=O)Nc1nc(-c2ccc(Cl)s2)cs1 (stereo not drawn)	i	i
COc1ccccc1-c1cnn2c(N3CCN(CC#N)CC3)cc(C)nc12	i	i
CS(=O)(=O)N1CCN(C(=O)C2CC(=O)c3ccccc32)CC1 (stereo not drawn)	i	i
Cn1c(=O)[nH]c(=O)c2c1nc(N1CCN(CC(N)=O)CC1)n2Cc1cccc(Cl)c1	/	i
SMILES	GIRK2 activator	AMPAR-TARP mod
O=C(O)/C=C/C(=O)Nc1ccccc1C(=O)NCC1CCCO1 (stereo not drawn)	i	/
N#Cc1ccccc1NC(=O)CSc1nccnc1N1CCSCC1	i	i
CN1CCN(NC(=O)C(=O)Nc2ccc3c(c2)OCCO3)CC1	/	+
CSCCn1c(=NC(=O)c2ccn(C)n2)sc2cc3c(cc21)OCCO3	i	+
COc1cccc(NC(=O)c2ccc(=O)n(Cc3cccc([N+](=O)[O-])c3)c2)c1	i	i
Cc1cccc(NC(=O)Cn2c(C3CC3)nc3c(cnn3-c3ccccc3)c2=O)c1	i	/
Cn1c(=O)c2c(SCC(=O)N3CCCCCC3)ccnc2n(C)c1=O	/	i
C=CCSc1nnc(-c2ccccc2NC(=O)c2cccc(S(=O)(=O)N3CCCCC3)c2)o1	i	i
COc1ccc2nc(N(CCN3CCOCC3)C(=O)c3ccc([N+](=O)[O-])cc3)sc2c1	/	i
COc1ccc(N(Cc2cccc(Cl)c2)S(=O)(=O)c2ccc3nncn3c2)cc1	i	i
O=C(C1CCCC1)N1CCN(c2ccc(-c3ccc(Cl)cc3)nn2)CC1	i	+
O=S(=O)(Nc1cc(Cl)ccc1O)c1cc(Cl)ccc1Cl	i	+
O=C(CCc1csc(NS(=O)(=O)c2ccc(F)cc2)n1)NCc1ccco1	i	i
O=C(c1ccco1)N(CCN1CCOCC1)c1nc2ccc(Cl)cc2s1	/	+
COc1ccccc1C1C(C#N)=C(N)Oc2cc(C)n(Cc3ccncc3)c(=O)c21 (stereo not drawn)	/	i
COc1ccc(S(=O)(=O)NCC(O)c2ccc(C(F)(F)F)cc2)c(C)c1 (stereo not drawn)	i	+
O=C(COc1ccc(C(=O)c2ccccc2)cc1)NCCn1nc(-c2cccs2)ccc1=O	i	i
OC(COc1ccc2cc(Br)ccc2c1)CN1CCN(c2ccccn2)CC1 (stereo not drawn)	/	+
Cc1nc2ccc(NC(=O)c3cccc(S(=O)(=O)C(C)C)c3)cc2s1	i	i
CC1CC(C)CN(Cc2nc3c(c(=O)n(C)c(=O)n3C)n2CC(=O)C(C)(C)C)C1 (stereo not drawn)	i	+
COCCn1c(SCc2ccc(C(F)(F)F)cc2)nnc1-c1cn(C)nc1OC	i	+
COc1ccc(OC)c(-c2ccc(=O)n(Cc3ccc(Cl)cc3Cl)n2)c1	i	i
Cc1nc2c(ccc3nc(NC(=O)CCCS(=O)(=O)c4ccccc4)sc32)s1	i	+
O=C(Nc1cccc(-c2cnc3n2CCC3)c1)c1ccc2nc[nH]c2c1	i	+
COc1ccc(-c2noc(C3CCN(S(=O)(=O)c4ccc(Cl)cc4)CC3)n2)cc1	i	i
SMILES	GIRK2 activator	AMPAR-TARP mod
COc1ccc2c(=O)c(Oc3ccc(C(=O)Nc4ncc([N+](=O)[O-])s4)cc3)c(C)oc2c1	i	i
O=C(NC1CC(=O)N(C2CC2)C1)c1ccccc1C(F)(F)F (stereo not drawn)	/	i
COc1ccc(C)cc1NC(=O)c1cc2c(=O)n3cc(C)ccc3nc2n1Cc1ccccc1	i	+
O=C(Nc1ccc(N2CCCS2(=O)=O)cc1)Nc1cccc(Cl)c1	i	+
COc1ccccc1C(=O)NCC1CCN(S(C)(=O)=O)CC1	i	i
Cc1cc(C(=O)N2CCOCC2)nn1CC(=O)NC(C)CCc1ccccc1 (stereo not drawn)	i	i
COc1ccc2nc(-c3ccc(C)c(NS(=O)(=O)c4cc(C)ccc4OC)c3)cn2n1	i	/
Cc1ccc(S(=O)(=O)c2c(C)nn(C(C)(C)C)c2OC(=O)CC2CCCCC2)cc1	/	i
CC(=O)Nc1cccc(NC(=O)Cc2csc(Nc3ccc(F)cc3)n2)c1	i	i
COc1ccc(-c2ccc(=O)n(Cc3cc(C)ccc3C)n2)cc1	i	+
Cc1cccc(Nc2ccc(N3CCN(C(=O)c4ccco4)CC3)nn2)n1	i	/
Cc1cc(=O)n(CC(=O)Nc2nc3ccccc3[nH]2)cn1	i	i
Cn1cc(C(=O)N2CCCCCC2)cc(NC(=O)c2cc(Cl)ccc2Cl)c1=O	/	i
O=C1CSC(=O)N1C1CCCCC1NC(=O)C1(c2ccccc2)CCOCC1 (stereo not drawn)	i	i
COc1cn(CC(=O)Nc2ccc(Br)cc2)c(CSc2nccn2C)cc1=O	i	i
CCOc1cn(-c2ccc(F)cc2)nc1C(=O)NC1CCCCC1C (stereo not drawn)	i	+
